# Source: PubChem BioAssay
# Values without a mark were called inactive. Unless noted, the rule behind the calls is not given here.
# Test system: not listed separately
# Assay: human hepatoma cell viability loss – ATP luminescence, cytotoxicity control for P. falciparum antimalarial project, primary screen (AID 2303;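 active = inhibition above 50%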;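 note: 0% = DMSO wells and 100% = digitonin-killed cells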)
# Settings: HepG2 viability, 24-48 h, at 10 µM, stronger effect = higher value
row,Structure (SMILES),inhibition
1,CC[C@H](C)CNC(=O)c1cncc(-c2cccc(CNCCCc3ccccc3)c2)c1,9%
2,Cn1c(NC2=NC3(c4ccccn4)N=C(Nc4nc5ccccc5n4C)NC3(c3ccccn3)N2)nc2ccccc21 (stereo not given),12%
3,Cc1cccc2[nH]c(-c3ccc(-c4cccc(CNCCN(C)C)c4)cc3)nc12,6%
4,CCn1nc(C(=O)NC2CCOc3ccccc32)c2ccccc2c1=O (stereo not given),13%
5,CC(Nc1ccnc2cc(Cl)ccc12)c1ccc(S(N)(=O)=O)cc1 (stereo not given),5%

# Biological target: L-lactate dehydrogenase (Plasmodium falciparum (isolate CDC / Honduras)) (UniProt Q27743)
# Sequence (Q27743 whole entry, looked up): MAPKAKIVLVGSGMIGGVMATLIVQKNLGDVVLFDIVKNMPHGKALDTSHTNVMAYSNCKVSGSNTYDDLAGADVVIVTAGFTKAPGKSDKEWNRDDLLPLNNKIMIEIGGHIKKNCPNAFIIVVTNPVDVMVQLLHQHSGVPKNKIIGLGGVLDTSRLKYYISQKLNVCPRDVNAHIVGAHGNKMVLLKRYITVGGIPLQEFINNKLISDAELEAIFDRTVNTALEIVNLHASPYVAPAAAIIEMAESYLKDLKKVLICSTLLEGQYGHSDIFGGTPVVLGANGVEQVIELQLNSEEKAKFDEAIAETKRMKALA
# Assay: PfLDH activity inhibition – cell lysate, 3D7 strain, counter-screen for P. falciparum growth inhibition project (AID 2304);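 note: 0% = vehicle and 100% = reference inhibitor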
# Settings: P. falciparum 3D7 crude extract, LDH APAD/NBT absorbance; at 2 µM; stronger effect = higher value
row,Structure (SMILES),inhibition
1,CCCCC(NCC)c1ccc(OCCOc2ccc(C(CCCC)NCC)cc2)cc1 (stereo not given),3%
2,CC(C)(C)c1ccc(CN2CCCCC(NC(=O)c3cc(-c4ccccc4Cl)cs3)C2)cc1 (stereo not given),-1%
3,CN(C)Cc1cccc(-c2ccc(NC(=O)c3ccc4c(=O)n(CC5CCCO5)cnc4c3)cc2)c1 (stereo not given),0%
4,CC1CCN(CC[C@H]2CCCN2S(=O)(=O)c2cccc(NC(=O)c3ccc(-c4ccc(Cl)cc4)o3)c2)CC1,3%
5,CCOC(=O)C1=C(C)NC2=C(C(=O)CC(C)(C)C2)C1c1ccc(Cl)cc1 (stereo not given),1%
6,CCn1cnc2c(N3CCCS3(=O)=O)cc(C(=O)N[C@@H](Cc3ccccc3)[C@H](O)CNC(C)(C)c3cccc(C(F)(F)F)c3)cc21,-1%
7,Cc1ccc2[nH]c(C3CCCNC3)c(-c3ccncc3)c2c1 (stereo not given),0%
8,COC(=O)[C@@H](NC(=O)[C@H](CC(C)C)Nc1ccc(C#N)c2ccccc12)c1ccc(O)cc1,0%
9,CCC(C)Oc1ccc(CCCON2C(N)=NC(N)=NC2(C)C)cc1 (stereo not given),-8%
10,C[C@H]1CN(Cc2cccc(-c3cc(CNC(=O)c4cccc(CN5CCN(CCOc6ccccc6)CC5)c4)ccc3F)c2)CCN1,4%
11,O=C1CCCN1CCCNCc1cccc(-c2ccc(-c3nc4ccccc4[nH]3)s2)c1,-3%
12,CC(=O)N[C@H](C(=O)Nc1cccc(-c2ccc(-c3nc4c(C)cccc4[nH]3)s2)c1)C(C)C,2%
13,O=C(Cc1cccc(Cl)c1)Nc1cccc(-c2c[nH]c3nc(Nc4cccc(O)c4)ncc23)c1,3%
14,CC(C)CNC(=O)c1cncc(-c2ccc(CN3CCC(N4CCCC4)CC3)cc2)c1,2%
15,O=C(Nc1ccccc1Cc1ccccc1)c1ccccc1C(F)(F)F,3%
16,CC(C)CCN1CCC(Oc2ccc(NC(=O)c3cccs3)cc2Cl)CC1,-6%
17,CNC(=O)c1cnc(Nc2ccc(N3CCN(C)CC3)c(C)c2)nc1NC,-1%
18,O=C(Nc1ccc(N2CCNCC2)nc1)c1oc(-c2ccccc2)nc1C(F)(F)F,0%
19,Cc1ccc2nc(C)cc(NN=Cc3ccc([N+](=O)[O-])cc3)c2c1,3%
20,CN1CCN(CCCN(Cc2csc(-c3ccc(CNCc4ccccc4)cc3)n2)C(=O)Nc2ccc3ccccc3c2)CC1,3%

row,Structure (SMILES),inhibition
1,CCOc1ccccc1N1CCN(CCCNC(=O)/C(=C/C=C/c2cc3cc(Cl)c(Cl)cc3[nH]2)OC)CC1,-4%
2,CC(O)C1CCCCN1C(=O)c1cccc(-c2cccc(-c3nc4ccc(F)cc4[nH]3)c2)c1 (stereo not given),-2%
3,COc1cc(CN2CCC(NC(=O)[C@H](Cc3ccccc3)NC(=O)Nc3ccc(Oc4ccccc4)cc3)C2)ccc1O (stereo not given in full),6%
4,COc1ccc(CNC2CCCC2)cc1-c1ccc(S(=O)(=O)NCCN2CCCC2)s1,-3%
5,CS(=O)(=O)CCOCc1ccc(-c2ccc3ncnc(Nc4ccc(OCc5cccc(F)c5)c(Cl)c4)c3c2)o1,5%
6,Oc1ccc(Nc2ccnc3cc(Cl)ccc23)cc1,0%
7,CC[C@H]1CN(Cc2cccc(O)c2)CC[C@H]1CCCc1ccnc2ccc(O)cc12,4%
8,COc1ccc(Nc2nc(NC3CCCC3)cc(-c3ccc(OC)cc3)n2)cc1,2%
9,Cc1cc(N2CCCC2=O)ccc1-c1ccc(C(=O)N2CCC(Oc3cccc(Cl)c3)CC2)cc1,-3%
10,Cc1[nH]c2ccc(NS(C)(=O)=O)cc2c1C1CCN(CCC2CCN(C(=O)/C=C/c3ccc(Cl)c(Cl)c3)CC2)CC1,-1%
11,O=[N+]([O-])c1ccc(Nc2nc(NN=Cc3ccc(-c4ccc([N+](=O)[O-])cc4)o3)nc(Nc3ccccc3)n2)cc1,-5%
12,COc1cccc(Nc2nc(C)cc(NCc3ccc(-c4c(C)noc4C)cc3)n2)c1,-1%
13,CC(C)CCNC(=O)[C@@H]1[C@H]2C(=O)N(C3CCCCC3)C(=O)[C@H]2[C@H]2C=C[C@@H]3C(c4ccc(C(C)(C)C)cc4)=NO[C@@H]3N21,-2%
14,COc1ccc(-c2cccc(NC(=O)c3cccc(C#N)c3)c2)cc1CN1CCN(C)CC1,-2%
15,COc1ccc2nccc(N3CCC(SCCNS(=O)(=O)c4ccc5c(c4)NC(=O)CS5)C3)c2n1 (stereo not given),-5%
16,CC[C@H](C)CNC(=O)c1cncc(-c2cccc(CNCCCc3ccccc3)c2)c1,1%
17,Cn1c(NC2=NC3(c4ccccn4)N=C(Nc4nc5ccccc5n4C)NC3(c3ccccn3)N2)nc2ccccc21 (stereo not given),0%
18,Cc1cccc2[nH]c(-c3ccc(-c4cccc(CNCCN(C)C)c4)cc3)nc12,0%
19,CCn1nc(C(=O)NC2CCOc3ccccc32)c2ccccc2c1=O (stereo not given),0%
20,CC(Nc1ccnc2cc(Cl)ccc12)c1ccc(S(N)(=O)=O)cc1 (stereo not given),3%
